Yp Topo-I inh = Yersinia pestis topoisomerase I inhibitors, primary screen, biochemical, cleavage product accumulation, plate reader, single point; DNA topoisomerase I (Yersinia pestis CO92); Y. pestis Topo-I cleavage product accumulation; activity, % at 10 µM; 360,000 tested, 0.064% active; AID 504884, 2011; in the data active means activity above about 50%, passing the limit was not always enough
PfHsp40 rescue = rescue of yeast from PfHsp40 toxicity, primary screen, S. cerevisiae, ATP luminescence; S. cerevisiae expressing PfHsp40, growth rescue; growth rescue, % at 12.5 µM; 340,000 tested, 0.68% active; AID 504582, 2011; in the data active means growth rescue above about 28%, passing the limit was not always enough;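 further: yeast W303a lacking pdr1 and pdr3 grown in galactose medium; growth measured after three days at 30 °C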
PrPC surface inh = inhibitors of human cell surface prion protein PrPC, primary screen, cell-based, TR-FRET | Major prion protein (Homo sapiens), P04156 | TR-FRET read-out | inhibition, % at 13.8 µM | 370,000 tested, 0.43% active | AID 720596, 2013; in the data active means inhibition above about 24%; further: 0% = median of the test wells and 100% = reference compound wells
BJeLR viability = MLPCN primary cell-based screen for lethality selective to Ras in HRASV12 cells. BJeLR (HRASV12) viability, CellTiter-Glo ATP luminescence, 48 h. inhibition, % (no concentration beside the values). 300,000 tested, 0.17% active; in the data active means inhibition above about 50%
CCHF vOTU inh = CCHFV vOTU protease inhibitors, primary screen, biochemical, Pep-AMC substrate, fluorescence | 370,000 tested, 0.55% active | AID 651958, 2012 | Crimean-Congo hemorrhagic fever virus L polyprotein viral ovarian tumor (vOTU) protease … | inhibition, % at 11.5 µM; in the data active means inhibition above about 30%; further: 0% = vehicle wells with enzyme and 100% = no enzyme wells
PrP 5UTR inh = inhibition of PrP 5' UTR reporter expression | cell-based PrP 5' UTR mRNA reporter, plate reader | inhibition, % (test concentration not listed) | 340,000 tested, 0.35% active | AID 488862, 2010; in the data active means inhibition above about 52%; further: 0 = median of the neutral control wells
Starred values were filed as active, the others as inactive; . = not tested or not shown; + = active, no number. Compounds with a hit are over-represented: about 2% of the library has one in this group of screens.

SMILES	Yp Topo-I inh	PfHsp40 rescue	PrPC surface inh	BJeLR viability	CCHF vOTU inh	PrP 5UTR inh
CCCCN(CCCC)C(=S)N/N=C/c1c(C)[nH]n(-c2ccccc2)c1=O	-9	0	5	18	2	27
CN1\C(=C/C=C/C=C/C=[N+](C)C)C(C)(C)c2ccccc21	+	1	7	13	8	-1
COc1cc(OC)cc(C(=O)NCCN2C(=O)C3C4C=CC(C4)C3C2=O)c1 (stereo not drawn)	.	.	0	.	-3	.
O=C(Cc1c[nH]c2ccccc12)Nc1ccc(Nc2cccnc2)cc1	.	.	0	.	8	.
CCc1ccc(C2C(C#N)=C(N)SC(N)=C2C#N)cc1	-8	0	6	13	-2	-21
CC1CCN(c2ccc(C(=O)O)cc2NS(=O)(=O)c2ccccc2[N+](=O)[O-])CC1	.	.	-3	.	6	.
O=C(c1ccc(Cl)cc1)N1CCC(Oc2cccnc2)CC1	.	.	-1	.	2	.
C[C@H]1C(=O)N2[C@@H](C[C@]3(c4c[nH]c5ccccc45)c4ccccc4N(S(=O)(=O)c4ccccc4)[C@H]23)C(=O)N1C	.	.	-1	.	.	.
COc1ccc(C)cc1NS(=O)(=O)c1ccc(-c2cnc(C3CC3)o2)cc1	26	1	23	58*	16	76*
CCOC(=O)c1csc(NC(=O)c2ccccc2)n1	8	1	12	-8	2	-38
Cc1ccc(S(=O)(=O)c2cnc3cc(C)nn3c2N)cc1	-2	32*	1	-7	1	-2
NC(=O)c1cc([N+](=O)[O-])ccc1Nc1ccccc1	6	48*	-26	.	7	-8
COCC(=O)N1CCC(C(=O)NCC2COc3ccccc3O2)CC1 (stereo not drawn)	.	.	-7	.	-4	.
CC1(C)Oc2ccc(NC(=O)C3COc4ccccc4O3)cc2O1 (stereo not drawn)	4	41*	-5	16	-13	-45
COC(=O)C1CN(C#N)N(c2ccc(Cl)cc2)C12c1ccccc1-c1ccccc12 (stereo not drawn)	6	4	.	84*	.	-2
Cc1ccc(C(C)C)cc1NC(=O)Nc1ccc([N+](=O)[O-])cc1	-24	151*	6	10	-5	-9
O=[N+]([O-])c1cc(CN2CCN(c3cccc(C(F)(F)F)c3)CC2)c2cccnc2c1O	.	48*	-13	8	13	8
CCCC1=Nc2cc(C(=O)NCCCOC(C)C)ccc2Sc2ccccc21	4	4	12	34	10	-9
CCOC(=O)c1cnc(-n2nc(C)cc2C)nc1Nc1ccc(OC)cc1	6	3	2	-3	-7	-7
O=c1c2ccccc2sn1-c1ccc(F)cc1	0	102*	6	.	-9	-33
Cc1ccc(-n2c(SCC(=O)N3CC(=O)Nc4ccccc43)nc3ccccc3c2=O)cc1	36	1	7	-24	4	-15
CC(C)(C)c1ccc(S(=O)(=O)N2CCCC(C(=O)NCc3cccs3)C2)cc1 (stereo not drawn)	.	.	7	.	5	.
CN(Cc1ccccc1)C(=O)c1cccc(NC(=O)Cc2ccc(NC(=O)C3CCCN(S(=O)(=O)c4cccc([N+](=O)[O-])c4)C3)cc2)c1 (stereo not drawn)	.	.	-10	.	-5	.
COc1ccc(N/C(=C\C(=O)c2ccccc2)c2ccccc2)cc1OC	.	.	-7	.	0	.
CN(C)c1nc(SCc2ccc(Cl)cc2)nc2c1CCCC2	10	220*	-4	-3	10	-9
Cc1c(C(=O)NCCSCc2cccc(C(F)(F)F)c2)cnn1-c1ccc(Cl)cc1	25	315*	14	5	8	-6
CCc1ccc(C(C)NC(=O)c2cc(C)oc2C)cc1 (stereo not drawn)	-5	47*	1	-11	12	-8
Cc1cccc(C(=O)NC(=S)NNC(=O)c2ccccc2Cl)c1	-1	64*	8	4	-6	-11
O=C(O)c1ccc(N/N=C/C=C/c2ccccc2)cc1	-11	458*	-2	2	2	-60
CC(=NNC(=S)N1CCN(c2ccccn2)CC1)c1nccs1	2	108*	.	.	.	-2

Screening results deposited in PubChem by several laboratories.
